# KB-3-1 tox: kills parental KB-3-1 adenocarcinoma cells | KB-3-1 viability, CellTiter-Glo ATP luminescence, 72 h | Potency, µM (highest dose often 46.1 µM), usual class: cytotoxic | hit rate 1.4% among 400,000 | AID 1347075; note: potency is the fitted concentration of half-maximal effect; % is set by controls: 0 for no effect and ±100 for the full control effect; nearly all actives have a fitted effect of over 60% in size
#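 Luminescent ATP read-out (CellTiter-Glo) measures survival of drug-naive KB-3-1 cells after 72 h compound exposure at 37 °C. Titration series was screened from lowest to highest concentration, with DMSO vehicle plates as background controls.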
# SW480 rerep: DNA re-replication induction in SW480 cells; Potency, µM (highest dose often 46.1 µM), for inactives: top-dose re-replication activation, actives largely listed as activators; hit rate 1.8% among 340,000; AID 624297; SW480 DNA re-replication, Hoechst DNA content imaging, 48 h; note: potency is the fitted concentration of half-maximal effect; % of control where 0% means no effect; nearly all actives have a fitted effect of over 55% in size
#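 Cells (250 per well) received 23 nL compound or DMSO by pin tool and were kept 48 hr at 37 C, 5% CO2. Nuclei were then stained with Hoechst for 40 min and scanned for DNA content.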
# MCF10A rerep: DNA re-replication induction in MCF 10a cells. Potency, µM (titrated, usually from 46.1 µM), inactives show top-dose activity, positive = re-replication, hits mostly activators. AID 624296. MCF 10A DNA re-replication, Hoechst nuclear intensity, 48 h. hit rate 2.9% among 350,000; note: potency is the fitted concentration of half-maximal effect; % of control where 0% means no effect; nearly all actives have a fitted effect of over 50% in size
# KB-V1 cytotox: kills drug-selected multidrug resistant KB-V1 cells | KB-V1 MDR cells viability, CellTiter-Glo, 72 h | Potency, µM (highest dose often 46.1 µM), usual class: cytotoxic | hit rate 3.4% among 400,000; note: potency is the fitted concentration of half-maximal effect; % is set by controls: 0 for no effect and ±100 for the full control effect; nearly all actives have a fitted effect of over 60% in size
#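 KB-V1 cells (P-gp-expressing MDR subline of KB-3-1) in phenol-red-free DMEM with 10% FBS were exposed to library compounds over a concentration series for 72 h at 37 degrees C. Viability read by CellTiter-Glo luminescence; concentration-effect curves fitted after normalization.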
# IL1B secr inh: inflammasome signaling inhibition, IL-1 beta readout; activity change, % at 57.5 µM; hit rate 4.7% among 360,000; THP-1 LPS/ATP IL-1B secretion, AlphaLISA, 16 h; active compounds read low; in the data active = activity change below about -50%; inconclusive = mostly about -30% to -49%; note: % is set by controls: 0 for no effect and ±100 for the full control effect
#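 Secreted IL-1B measured by AlphaLISA bead assay after 16 h compound exposure of THP-1 cells; compounds (final up to 57.5 uM) added 1 h before LPS (250 ng/mL) and ATP (1.25 mM) stimulation; lower signal means less secretion.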
# Numbers without * were called inactive; i = inactive; ? = inconclusive; . = not tested or not shown; ! = a repeat was not active; [ ] = dose if it differs, or a comment. Only some compounds are listed: those with a hit (about 9.9% of all), similar ones and a draw of the others. Unless noted, calls come from the whole dose curve; as a rule, active = well fitted curve in the direction sought with a large enough effect; inconclusive = small, poorly fitted or top-dose-only effect, or another doubt; inactive = no such curve, though single readings can be large; an effect the other way counts as inactive or inconclusive.
SMILES,KB-3-1 tox,SW480 rerep,MCF10A rerep,KB-V1 cytotox,IL1B secr inh
Cc1cccc2nc(-c3ccccc3)c(-c3ccc(CN4CCC(n5c(=O)[nH]c6ccccc65)CC4)cc3)nc12,?,.,.,?,-51*
CC(N)Cc1cn(Cc2ccccc2)c2ccccc12 (stereo not given),23µM*,?,?,?,-90*
O=C(Nc1ccc(Cl)c(C(F)(F)F)c1)NC1CC2CCCC(C1)N2Cc1ccccc1 (stereo not given),?,?,?,?,-106*
COC(=O)C1=C(c2ccc(F)cc2OCc2ccccc2)C[C@@H]2CC[C@H]1N2C(=O)NCc1ccc(C)cc1,?,?,-4%,i,-59*
C[C@]12CCC(=O)C=C1CCC1C2CC[C@@]2(C)C1CC[C@@H]2O (stereo not given in full),4.6µM*,5%,5%,2.3µM*,11
O=C1NC(=O)N(Cc2ccc(F)cc2)C(=O)/C1=C/c1cccs1,i,?,?,i,-101*
CNc1cc(Cl)c2nonc2c1[N+](=O)[O-],?,-137%,?,?,-105*
CCCCCCCn1c(=O)c(C(=O)Nc2cnccn2)c(O)c2ccccc21,3.3µM*,?,3.7µM*,2.6µM*,.
O=C1NC(=O)N(Cc2ccco2)C(=O)/C1=C/C=C/c1ccco1,?,?,18µM*,?,-100*
CCC1CN2CCc3cc(OC)c(OC)cc3C2CC1CC1NCCc2c1[nH]c1ccc(O)cc21 (stereo not given),0.41µM*,?,?,i,-101*
CC1(C)CC2CC(C)(CN2S(=O)(=O)c2cccc(C(=O)OCC(=O)NC(N)=O)c2)C1 (stereo not given),i,?,-6%,i,39
Cc1ccc(C2=NC(C)(C)N3C2C3c2ccc([N+](=O)[O-])cc2)cc1 (stereo not given),?,3%,-1%,18µM*,0
CCCCCN1C(=O)c2ccccc2[C@@]2(C(=O)OCC)Cc3cc(Cl)ccc3[C@@H]12,?,.,.,i,-50*
COc1ccc(CCNCc2c(OC)ccc3ccccc23)cc1,i,0%,2%,i,-64*
O=C(c1cc2cc(Cl)ccc2[nH]1)N1CCC2(CC1)OCCO2,i,-2%,23µM*,i,2
COc1cc([N+](=O)[O-])c2nc(C)ccc2c1[N+](=O)[O-],i,15µM*,?,?,-3
CCNC(=O)[C@H]1O[C@@H](n2cnc3c(N)ncnc32)[C@H](O)[C@@H]1O,i,-34%,-40%,i,19
COc1cc(N)c(Cl)cc1C(=O)N[C@@H]1CN2CCC1CC2,.,1%,14%,.,.
C[C@H]1CCC[C@@H](O)CCC/C=C/c2cc(O)cc(O)c2C(=O)O1,i,?,10µM*,?,?
CC[C@]1(O)CC[C@H]2[C@@H]3CCC4=CCCC[C@@H]4[C@H]3CC[C@@]21C,.,24µM*,?,.,.
ClC(Cl)Cl,.,0%,3%,.,.
Cc1nn(Cc2ccccc2)c(C)c1C(=O)OCC(=O)Nc1ccccc1SCC#N,i,-4%,-1%,7.3µM*,10
COc1ccc(C(CNC(=O)Cc2ccc(Cl)c(Cl)c2)N(C)C)cc1 (stereo not given),i,-1%,5%,?,-51*
O=C(O)c1[nH]c(=O)[nH]c(=O)c1F,7.3µM*,-6%,-5%,i,33
COC(=O)[C@]1(C)N[C@H](CN(C)S(=O)(=O)c2ccc(-c3ccccc3)cc2)[C@@H]2C(=O)N(Cc3ccccc3)C(=O)[C@@H]21,i,4%,?,i,-5
SMILES,KB-3-1 tox,SW480 rerep,MCF10A rerep,KB-V1 cytotox,IL1B secr inh
COc1cc2c(cc1OC)C(C(=O)N(C)C1CCCCC1)C1CCCCN1C2=O (stereo not given),i,-2%,?,?,-1
Cc1sc2c(c1C)C(c1ccc(C(C)(C)C)cc1)=NCC(=O)N2CC(=O)Nc1nccs1,?,26%,?,21µM*,-3
Cc1ccc(N=CN(C)C=Nc2ccc(C)cc2C)c(C)c1,.,?,2%,.,.
O=C(COc1ccc(Cl)cc1Cl)Nc1ccc(CN2CCCCC2)cc1,i,-30%,?,i,-18
COc1ccc(OC(=O)N2C/C(=C/c3ccccc3)C(=O)/C(=C\c3ccccc3)C2)cc1,?,3.7µM*,7.3µM*,?,-87*
CC(=O)O[C@H]1C[C@@H]2OC3C=C(C)CCC3(C)[C@@]1(C)[C@@]21CO1 (stereo not given in full),2.3µM*,9.2µM*,1µM*,1.6µM*,-100*
CN(C)c1ccc(C=C2C(=O)NC(=S)NC2=O)cc1,?,?,?,?,-102*
CCCNC(=O)Cn1cnc2sc(C(=O)N3CCC4(CC3)OCCO4)c(C)c2c1=O,i,23%,-1%,i,4
CN(C)C(=O)O/N=C(\N)COc1ccc(C(C)(C)C)cc1,i,12µM*,?,?,-23
CCN1C[C@]2(COC)[C@H](O)C[C@H](OC)[C@]34C1C([C@H](OC)[C@H]23)[C@]1(OC(C)=O)C2[C@@H](OC(=O)c3ccccc3)C(O)(C[C@H]24)[C@@H](OC)[C@@H]1O,.,-7%,4%,.,.
C=C1C(=O)OC2C1CCC(C)C1(O)C=CC(=O)C21C (stereo not given),?,?,?,?,-109*
O=C(O)C(Br)CBr (stereo not given),i,-40%,10%,i,-11
C=C(C)[C@@H]1CC[C@]2(C(=O)O)CC[C@]3(C)[C@H](CC[C@@H]4[C@@]5(C)CC[C@H](O)C(C)(C)[C@@H]5CC[C@]43C)[C@@H]12,i,-2%,?,i,60
CC(C)(C)C(=O)O[C@H]1CC[C@@]2(C)C(=CC(=O)C3C2CC[C@]2(C)C(=O)[C@@H](F)CC32)C1 (stereo not given in full),?,?,?,?,-77*
CCOc1ccc(NC(=O)C2CCCN2C(=O)Oc2ccccc2)cc1 (stereo not given),?,?,-2%,?,1
NC1=C(Br)C(=O)c2ccccc2C1=O,?,-59%,?,12µM*,-8
O=C(CSc1nnc(NC(=O)c2cc(Br)ccc2Cl)s1)NCC1CCCO1 (stereo not given),i,?,0%,i,7
O=C(COc1ccc(Br)cc1)N1CCN(C2CCCC2)CC1,i,-1%,-4%,?,-1
O=C(CN1CCCCC1)c1ccccc1,i,.,.,i,.
COc1ccc(NC2=NCC(C)S2)cc1 (stereo not given),i,?,-11%,i,-15
COc1ccc(NC(=O)Nc2cccc3c2O[C@H](CN(C)C(=O)NC2CCCCC2)[C@@H](C)CN([C@H](C)CO)C3=O)cc1,i,-22%,-6%,i,?
COc1ccc(NC(=O)c2cn(CCC#N)nc2-c2cccc([N+](=O)[O-])c2)cc1,i,-7%,-1%,i,-9
OCCNc1c2c(nc3ccccc13)CCCC2,i,-3%,-6%,i,-28

# Screening results (PubChem BioAssay)
